# Legend:
# Assay in all cases: DAPPL (digital affinity profiling via proximity ligation, sequencing); 10 mM Tris-HCl pH 7.5, 50 mM NaCl, 1 mM DTT, 4% glycerol, room temperature, 30 min; GST-TFs on glutathione beads, 16-mer random dsDNA library, 0.1% formaldehyde crosslink after washing; high values mean tight binding
# [1] = target: T1, FEV (Homo sapiens, UniProt Q99581 1-238); conditions: protein: recombinant; tags: N-terminal GST; dsDNA, one strand shown
# T1 sequence: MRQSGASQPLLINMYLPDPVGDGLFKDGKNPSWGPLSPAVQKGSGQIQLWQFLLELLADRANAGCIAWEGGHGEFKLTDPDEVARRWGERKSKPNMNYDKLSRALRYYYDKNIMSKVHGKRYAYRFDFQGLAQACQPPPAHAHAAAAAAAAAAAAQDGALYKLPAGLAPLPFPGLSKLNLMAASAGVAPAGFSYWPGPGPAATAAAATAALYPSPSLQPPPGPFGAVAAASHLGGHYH
# Method in brief: (§1)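 Yeast served to express human transcription factors as GST fusions, which were then captured on glutathione beads and labelled with DNA barcodes. Pooled with a tag-only sample, they were incubated with 200 nmole of a 16-mer random double-stranded DNA library for 30 min at room temperature in Tris/NaCl/DTT/glycerol buffer, washed, crosslinked with 0.1% formaldehyde, ligated by proximity, amplified by PCR and sequenced. Dividing each hexamer's read frequency for a factor by its frequency for the tag-only sample gives the binding signal.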
# [2] = target: ETV5 (Homo sapiens, UniProt P41161 1-510); conditions: protein: recombinant; tags: N-terminal GST; dsDNA, one strand shown
# ETV5, sequence (P41161 whole entry): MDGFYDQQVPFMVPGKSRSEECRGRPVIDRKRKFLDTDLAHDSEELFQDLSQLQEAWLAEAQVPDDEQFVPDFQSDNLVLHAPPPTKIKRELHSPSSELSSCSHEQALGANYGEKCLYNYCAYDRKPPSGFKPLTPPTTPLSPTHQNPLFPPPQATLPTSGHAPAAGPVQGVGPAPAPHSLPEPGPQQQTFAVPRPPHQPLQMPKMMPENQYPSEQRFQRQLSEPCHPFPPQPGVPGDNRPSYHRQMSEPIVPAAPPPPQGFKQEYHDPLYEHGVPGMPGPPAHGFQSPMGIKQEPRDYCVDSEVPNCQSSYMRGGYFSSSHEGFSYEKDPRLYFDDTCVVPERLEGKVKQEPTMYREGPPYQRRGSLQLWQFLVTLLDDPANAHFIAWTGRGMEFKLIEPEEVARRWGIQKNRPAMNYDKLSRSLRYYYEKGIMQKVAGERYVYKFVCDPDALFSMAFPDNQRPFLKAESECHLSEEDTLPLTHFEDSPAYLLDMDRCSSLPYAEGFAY
# Method in brief: as §1
# [3] = target: HSF1 (Homo sapiens, UniProt Q00613 1-529); conditions: protein: recombinant; tags: N-terminal GST; chain copies: 3; dsDNA, one strand shown
# HSF1, sequence (Q00613 whole entry): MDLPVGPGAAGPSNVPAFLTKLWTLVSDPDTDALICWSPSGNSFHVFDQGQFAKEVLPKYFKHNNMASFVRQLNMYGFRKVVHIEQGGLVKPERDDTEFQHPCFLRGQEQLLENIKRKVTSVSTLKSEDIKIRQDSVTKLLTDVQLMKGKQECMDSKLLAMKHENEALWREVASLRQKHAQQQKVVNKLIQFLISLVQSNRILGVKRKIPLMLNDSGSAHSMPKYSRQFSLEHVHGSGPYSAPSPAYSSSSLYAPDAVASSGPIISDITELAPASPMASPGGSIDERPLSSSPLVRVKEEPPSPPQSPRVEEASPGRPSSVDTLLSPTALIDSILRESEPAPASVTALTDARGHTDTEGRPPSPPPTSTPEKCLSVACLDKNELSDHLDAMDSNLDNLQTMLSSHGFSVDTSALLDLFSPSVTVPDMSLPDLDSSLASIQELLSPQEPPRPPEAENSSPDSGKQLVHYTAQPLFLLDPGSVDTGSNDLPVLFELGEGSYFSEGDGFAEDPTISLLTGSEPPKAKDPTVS
# Method in brief: as §1
# [4] = target: T2, SPIC (Homo sapiens, UniProt Q8N5J4 1-248); conditions: protein: recombinant; tags: N-terminal GST; dsDNA, one strand shown
# T2 sequence: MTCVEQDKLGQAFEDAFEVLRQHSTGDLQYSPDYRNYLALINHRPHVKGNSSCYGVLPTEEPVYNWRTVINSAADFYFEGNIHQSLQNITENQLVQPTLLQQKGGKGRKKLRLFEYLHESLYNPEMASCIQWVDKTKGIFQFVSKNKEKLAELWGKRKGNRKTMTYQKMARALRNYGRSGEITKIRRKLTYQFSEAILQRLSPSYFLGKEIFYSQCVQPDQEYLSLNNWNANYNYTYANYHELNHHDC
# Method in brief: as §1
# [5] = target: ELF4 (Homo sapiens, UniProt Q99607 1-663); conditions: protein: recombinant; tags: N-terminal GST; dsDNA, one strand shown
# ELF4, sequence (Q99607 whole entry): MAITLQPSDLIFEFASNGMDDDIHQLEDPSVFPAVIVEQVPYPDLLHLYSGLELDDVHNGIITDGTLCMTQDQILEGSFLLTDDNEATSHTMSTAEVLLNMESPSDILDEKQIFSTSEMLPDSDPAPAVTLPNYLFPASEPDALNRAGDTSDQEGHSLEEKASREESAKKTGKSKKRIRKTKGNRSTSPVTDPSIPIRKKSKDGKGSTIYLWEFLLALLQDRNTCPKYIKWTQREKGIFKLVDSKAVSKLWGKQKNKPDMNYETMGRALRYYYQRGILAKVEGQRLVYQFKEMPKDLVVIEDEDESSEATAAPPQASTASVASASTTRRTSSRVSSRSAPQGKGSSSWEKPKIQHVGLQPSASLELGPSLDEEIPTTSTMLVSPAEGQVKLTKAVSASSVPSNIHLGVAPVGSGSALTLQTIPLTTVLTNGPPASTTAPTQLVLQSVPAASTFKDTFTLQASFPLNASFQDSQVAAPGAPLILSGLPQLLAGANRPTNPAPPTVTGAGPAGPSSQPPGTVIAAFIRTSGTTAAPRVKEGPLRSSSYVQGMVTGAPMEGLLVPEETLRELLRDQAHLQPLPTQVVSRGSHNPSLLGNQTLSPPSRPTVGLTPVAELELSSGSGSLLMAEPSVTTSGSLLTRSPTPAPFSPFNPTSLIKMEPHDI
# Method in brief: as §1
# [6] = target: T3, ELK4 (Homo sapiens, UniProt P28324-2 1-405); conditions: protein: recombinant; tags: N-terminal GST; dsDNA, one strand shown
# T3 sequence: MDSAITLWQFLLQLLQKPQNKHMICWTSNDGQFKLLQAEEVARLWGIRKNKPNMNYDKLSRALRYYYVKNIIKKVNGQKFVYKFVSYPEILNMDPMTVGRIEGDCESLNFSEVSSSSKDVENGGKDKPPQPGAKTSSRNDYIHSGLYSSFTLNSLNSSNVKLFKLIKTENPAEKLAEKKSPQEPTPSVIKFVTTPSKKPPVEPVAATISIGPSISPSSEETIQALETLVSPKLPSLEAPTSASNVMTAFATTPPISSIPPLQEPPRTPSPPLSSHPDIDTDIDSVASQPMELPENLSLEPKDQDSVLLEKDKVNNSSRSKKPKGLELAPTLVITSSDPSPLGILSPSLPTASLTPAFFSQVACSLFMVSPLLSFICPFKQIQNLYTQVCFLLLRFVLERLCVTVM
# Method in brief: as §1
# [7] = target: T4, ETV2 (Homo sapiens, UniProt O00321 1-342); conditions: protein: recombinant; tags: N-terminal GST; dsDNA, one strand shown
# T4 sequence: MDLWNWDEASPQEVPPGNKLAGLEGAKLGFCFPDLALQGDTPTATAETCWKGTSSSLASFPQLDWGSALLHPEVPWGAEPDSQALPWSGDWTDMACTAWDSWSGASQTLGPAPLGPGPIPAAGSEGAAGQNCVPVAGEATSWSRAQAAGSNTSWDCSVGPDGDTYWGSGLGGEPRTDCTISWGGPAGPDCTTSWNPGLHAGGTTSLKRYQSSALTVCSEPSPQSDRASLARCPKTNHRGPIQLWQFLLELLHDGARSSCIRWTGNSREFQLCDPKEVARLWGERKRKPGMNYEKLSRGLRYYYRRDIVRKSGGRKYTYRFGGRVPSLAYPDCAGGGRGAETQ
# Method in brief: as §1
# [8] = target: T5, ELF3 (Homo sapiens, UniProt P78545 1-371); conditions: protein: recombinant; tags: N-terminal GST; dsDNA, one strand shown
# T5 sequence: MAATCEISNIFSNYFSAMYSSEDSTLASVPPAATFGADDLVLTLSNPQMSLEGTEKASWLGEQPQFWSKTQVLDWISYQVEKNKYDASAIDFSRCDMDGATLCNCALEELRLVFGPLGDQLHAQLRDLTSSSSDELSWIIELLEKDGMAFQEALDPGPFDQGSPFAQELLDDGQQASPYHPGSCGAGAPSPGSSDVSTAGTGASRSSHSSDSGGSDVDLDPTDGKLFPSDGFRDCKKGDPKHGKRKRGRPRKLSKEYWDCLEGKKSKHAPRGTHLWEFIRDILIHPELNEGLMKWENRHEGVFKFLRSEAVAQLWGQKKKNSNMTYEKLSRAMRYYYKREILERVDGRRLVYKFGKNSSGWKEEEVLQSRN
# Method in brief: as §1
# [9] = target: CRX (Homo sapiens, UniProt O43186 1-299); conditions: protein: recombinant; tags: N-terminal GST; dsDNA, one strand shown
# CRX, sequence (O43186 whole entry): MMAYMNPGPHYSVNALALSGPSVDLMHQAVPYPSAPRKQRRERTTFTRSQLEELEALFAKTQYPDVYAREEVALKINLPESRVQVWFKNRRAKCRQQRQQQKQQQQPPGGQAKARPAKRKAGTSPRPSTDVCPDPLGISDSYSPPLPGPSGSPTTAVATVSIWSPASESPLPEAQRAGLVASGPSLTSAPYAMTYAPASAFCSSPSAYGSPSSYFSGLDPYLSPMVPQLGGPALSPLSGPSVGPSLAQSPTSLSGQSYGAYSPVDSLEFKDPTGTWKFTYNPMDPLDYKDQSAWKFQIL
# Method in brief: as §1
# [10] = target: ETV1 (Homo sapiens, UniProt P50549 1-477); conditions: protein: recombinant; tags: N-terminal GST; dsDNA, one strand shown
# ETV1, sequence (P50549 whole entry): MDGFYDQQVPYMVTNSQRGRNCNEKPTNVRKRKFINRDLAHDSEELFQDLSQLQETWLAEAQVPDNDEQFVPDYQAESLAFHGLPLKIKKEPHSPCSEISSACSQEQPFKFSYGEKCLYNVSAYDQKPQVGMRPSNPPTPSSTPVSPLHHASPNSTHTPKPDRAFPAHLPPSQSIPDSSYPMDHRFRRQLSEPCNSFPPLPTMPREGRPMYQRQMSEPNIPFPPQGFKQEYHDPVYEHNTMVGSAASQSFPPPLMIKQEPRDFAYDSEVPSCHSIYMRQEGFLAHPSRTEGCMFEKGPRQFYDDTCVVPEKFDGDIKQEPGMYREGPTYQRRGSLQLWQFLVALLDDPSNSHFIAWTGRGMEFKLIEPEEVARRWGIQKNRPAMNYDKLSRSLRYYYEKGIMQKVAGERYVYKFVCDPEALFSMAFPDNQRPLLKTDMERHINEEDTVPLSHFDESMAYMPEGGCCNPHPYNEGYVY
# Method in brief: as §1
# [11] = target: T6, ERF (Homo sapiens, UniProt P50548 1-548); conditions: protein: recombinant; tags: N-terminal GST; dsDNA, one strand shown
# T6 sequence: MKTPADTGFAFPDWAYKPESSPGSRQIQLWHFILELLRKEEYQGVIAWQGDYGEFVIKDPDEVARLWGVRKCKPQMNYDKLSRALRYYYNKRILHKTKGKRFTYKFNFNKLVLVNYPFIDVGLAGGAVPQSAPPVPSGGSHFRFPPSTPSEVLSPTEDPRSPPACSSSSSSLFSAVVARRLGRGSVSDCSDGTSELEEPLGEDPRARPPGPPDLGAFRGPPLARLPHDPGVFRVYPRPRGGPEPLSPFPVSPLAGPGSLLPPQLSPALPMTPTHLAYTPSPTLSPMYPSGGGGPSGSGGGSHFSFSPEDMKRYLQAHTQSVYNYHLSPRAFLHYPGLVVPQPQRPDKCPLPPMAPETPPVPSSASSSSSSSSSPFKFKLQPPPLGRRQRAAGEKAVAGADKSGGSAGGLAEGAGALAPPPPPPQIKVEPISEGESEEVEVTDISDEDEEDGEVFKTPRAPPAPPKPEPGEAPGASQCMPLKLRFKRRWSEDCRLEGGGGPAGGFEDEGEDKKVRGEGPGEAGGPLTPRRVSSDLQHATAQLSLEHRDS
# Method in brief: as §1
# [12] = target: T7, ETV3L (Homo sapiens, UniProt Q6ZN32 1-361); conditions: protein: recombinant; tags: N-terminal GST; dsDNA, one strand shown
# T7 sequence: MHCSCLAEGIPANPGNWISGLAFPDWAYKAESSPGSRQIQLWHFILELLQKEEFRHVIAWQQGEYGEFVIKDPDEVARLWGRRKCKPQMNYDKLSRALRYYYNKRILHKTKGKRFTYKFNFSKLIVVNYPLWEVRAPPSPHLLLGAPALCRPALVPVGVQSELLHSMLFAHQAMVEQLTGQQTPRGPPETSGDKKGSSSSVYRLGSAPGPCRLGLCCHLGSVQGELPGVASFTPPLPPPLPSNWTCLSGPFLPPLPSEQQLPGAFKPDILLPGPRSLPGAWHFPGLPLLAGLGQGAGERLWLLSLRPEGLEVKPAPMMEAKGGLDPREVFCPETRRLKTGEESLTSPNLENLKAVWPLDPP
# Method in brief: as §1
# [13] = target: T8, ETS2 (Homo sapiens, UniProt P15036 1-469); conditions: protein: recombinant; tags: N-terminal GST; dsDNA, one strand shown
# T8 sequence: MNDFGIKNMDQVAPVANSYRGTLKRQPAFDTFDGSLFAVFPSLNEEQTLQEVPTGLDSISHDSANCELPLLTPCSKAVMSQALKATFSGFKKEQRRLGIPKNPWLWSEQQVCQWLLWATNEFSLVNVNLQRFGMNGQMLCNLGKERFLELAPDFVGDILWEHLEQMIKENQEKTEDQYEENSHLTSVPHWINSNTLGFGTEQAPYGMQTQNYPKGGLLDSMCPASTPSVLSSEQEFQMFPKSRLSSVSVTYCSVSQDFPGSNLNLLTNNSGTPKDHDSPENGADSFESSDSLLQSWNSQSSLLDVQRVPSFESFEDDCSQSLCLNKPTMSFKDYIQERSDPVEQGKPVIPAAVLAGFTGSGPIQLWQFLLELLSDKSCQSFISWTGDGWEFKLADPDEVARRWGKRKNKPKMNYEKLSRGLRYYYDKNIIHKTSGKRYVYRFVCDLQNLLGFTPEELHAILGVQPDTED
# Method in brief: as §1
# [14] = target: T9, SPDEF (Homo sapiens, UniProt O95238 1-335); conditions: protein: recombinant; tags: N-terminal GST; dsDNA, one strand shown
# T9 sequence: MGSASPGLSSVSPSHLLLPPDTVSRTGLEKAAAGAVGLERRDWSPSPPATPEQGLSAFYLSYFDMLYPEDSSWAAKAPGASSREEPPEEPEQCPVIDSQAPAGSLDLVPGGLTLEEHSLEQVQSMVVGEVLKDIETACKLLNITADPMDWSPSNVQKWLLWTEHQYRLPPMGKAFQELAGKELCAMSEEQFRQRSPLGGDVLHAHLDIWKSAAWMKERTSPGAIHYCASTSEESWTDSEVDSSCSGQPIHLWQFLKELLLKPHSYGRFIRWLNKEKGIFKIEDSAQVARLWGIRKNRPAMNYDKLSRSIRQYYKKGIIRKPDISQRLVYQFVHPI
# Method in brief: as §1
# [15] = target: T10, ETV7 (Homo sapiens, UniProt Q9Y603 1-341); conditions: protein: recombinant; tags: N-terminal GST; dsDNA, one strand shown
# T10 sequence: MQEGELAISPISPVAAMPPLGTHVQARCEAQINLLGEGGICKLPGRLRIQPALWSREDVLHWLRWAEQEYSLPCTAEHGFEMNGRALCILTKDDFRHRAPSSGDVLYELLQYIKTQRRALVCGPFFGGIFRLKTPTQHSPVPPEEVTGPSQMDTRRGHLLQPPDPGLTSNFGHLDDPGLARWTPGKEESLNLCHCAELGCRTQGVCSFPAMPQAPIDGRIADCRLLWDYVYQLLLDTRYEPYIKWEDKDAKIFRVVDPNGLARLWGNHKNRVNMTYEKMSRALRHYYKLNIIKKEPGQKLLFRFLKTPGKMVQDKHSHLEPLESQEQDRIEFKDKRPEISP
# Method in brief: as §1
# [16] = target: T11, ELF5 (Homo sapiens, UniProt Q9UKW6-2 1-255); conditions: protein: recombinant; tags: N-terminal GST; dsDNA, one strand shown
# T11 sequence: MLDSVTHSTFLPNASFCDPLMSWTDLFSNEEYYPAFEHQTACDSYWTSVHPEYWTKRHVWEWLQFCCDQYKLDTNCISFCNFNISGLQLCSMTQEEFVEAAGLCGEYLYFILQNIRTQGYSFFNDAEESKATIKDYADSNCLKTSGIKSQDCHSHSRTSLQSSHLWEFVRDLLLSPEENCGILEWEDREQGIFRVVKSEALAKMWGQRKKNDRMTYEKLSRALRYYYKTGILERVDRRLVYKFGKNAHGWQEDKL
# Method in brief: as §1
# [17] = target: T12, ETV3 (Homo sapiens, UniProt P41162-2 1-143); conditions: protein: recombinant; tags: N-terminal GST; dsDNA, one strand shown
# T12 sequence: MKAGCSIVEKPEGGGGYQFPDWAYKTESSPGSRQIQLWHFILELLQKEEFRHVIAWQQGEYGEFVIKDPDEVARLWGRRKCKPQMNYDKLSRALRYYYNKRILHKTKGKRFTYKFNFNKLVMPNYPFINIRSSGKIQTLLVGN
# Method in brief: as §1
# [18] = target: ETV6 (Homo sapiens, UniProt P41212 1-452); conditions: protein: recombinant; tags: N-terminal GST; dsDNA, one strand shown
# ETV6, sequence (P41212 whole entry): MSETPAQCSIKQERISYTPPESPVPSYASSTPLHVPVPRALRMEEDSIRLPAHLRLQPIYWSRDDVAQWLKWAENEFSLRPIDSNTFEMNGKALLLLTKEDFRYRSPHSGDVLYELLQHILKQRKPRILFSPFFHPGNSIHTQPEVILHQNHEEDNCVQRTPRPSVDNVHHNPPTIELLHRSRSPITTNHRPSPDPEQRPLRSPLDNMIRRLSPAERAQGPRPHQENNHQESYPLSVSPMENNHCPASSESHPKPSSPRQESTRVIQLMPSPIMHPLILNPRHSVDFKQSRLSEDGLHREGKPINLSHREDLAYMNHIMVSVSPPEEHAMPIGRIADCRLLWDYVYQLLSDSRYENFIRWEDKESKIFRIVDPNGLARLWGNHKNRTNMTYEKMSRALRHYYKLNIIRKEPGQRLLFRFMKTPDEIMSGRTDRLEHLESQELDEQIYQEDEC
# Method in brief: as §1
sequence,measurement,setting,value
TAATGG,binding signal,[1],"1.25 fold enrichment (6-mer frequency, TF over GST control)"
same,binding signal,[2],"1.35 fold enrichment (6-mer frequency, TF over GST control)"
same,binding signal,[3],"1.46 fold enrichment (6-mer frequency, TF over GST control)"
same,binding signal,[4],"1.34 fold enrichment (6-mer frequency, TF over GST control)"
same,binding signal,[5],"1.3 fold enrichment (6-mer frequency, TF over GST control)"
same,binding signal,[6],"1.3 fold enrichment (6-mer frequency, TF over GST control)"
same,binding signal,[7],"1.09 fold enrichment (6-mer frequency, TF over GST control)"
same,binding signal,[8],"1.31 fold enrichment (6-mer frequency, TF over GST control)"
same,binding signal,[9],"1.64 fold enrichment (6-mer frequency, TF over GST control)"
same,binding signal,[10],"1.45 fold enrichment (6-mer frequency, TF over GST control)"
same,binding signal,[11],"1.17 fold enrichment (6-mer frequency, TF over GST control)"
same,binding signal,[12],"1.23 fold enrichment (6-mer frequency, TF over GST control)"
same,binding signal,[13],"1.28 fold enrichment (6-mer frequency, TF over GST control)"
same,binding signal,[14],"1.22 fold enrichment (6-mer frequency, TF over GST control)"
same,binding signal,[15],"1.2 fold enrichment (6-mer frequency, TF over GST control)"
same,binding signal,[16],"1.32 fold enrichment (6-mer frequency, TF over GST control)"
same,binding signal,[17],"1.28 fold enrichment (6-mer frequency, TF over GST control)"
same,binding signal,[18],"1.31 fold enrichment (6-mer frequency, TF over GST control)"

# From PMC7862700, “An all-to-all approach to the identification of sequence-specific readers for epigenetic DNA modifications on cytosine”
